HCV inh: inhibitors of hepatitis C virus infection | Potency, µM (top dose mostly 41.8 µM), actives largely listed as inhibitors | Huh7.5.1 HCVcc-Cre infection, luciferase reporter, 44 h | 340,000 tested, 3.4% active; active = well fitted inhibition curve with a large enough effect; inconclusive = small, poorly fitted or top-dose-only effect, or another doubt; inactive = no such curve, though single readings can be large or run the other way
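Infectious HCVcc-Cre (~0.5 moi) was added to cells just after compound, with cells seeded 4 h earlier at 1,000 per well. Luciferase activity after 44 h culture reported infection; substrate was incubated 15 min at room temperature before reading.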
Lassa entry inh: Lassa virus entry inhibition; Lassa virus pseudotype entry inhibition, cell reporter; Potency, µM (highest dose often 37.9 µM), most hits filed as inhibitors; 300,000 tested, 1.2% active; AID 540256; calls by dose curve; tested in HEK293 cells; note: nearly all actives have a fitted effect of over 50% in size
Cycloheximide cs: affects cycloheximide protein synthesis inhibition readout, counter-screen. cell reporter, cycloheximide protein synthesis inhibition counterscreen. max response, %. 300,000 tested, 12% active. AID 2314; in the data active = max response mostly above about 13%, no sharp cut-off; inactive = mostly below about 14%; note: read at 38.3 µM for the half of the compounds with a filed dose
MARV entry inh: inhibitors of Marburg virus binding or cell entry; Potency, µM (top dose mostly 37.8 µM), actives largely listed as inhibitors; Marburg virus pseudotyped entry inhibition, cell reporter; 300,000 tested, 1.8% active; calls by dose curve; tested in HEK293 cells
FMDV inh: blocks foot and mouth disease virus; 410,000 tested, 1.2% active; FMDV antiviral cell-based qHTS; AID 1159524; Potency, µM (highest dose often 57.9 µM), most hits filed as inhibitors; calls by dose curve; tested in HEK293T cells; note: read-out not given here; nearly all actives have a fitted effect of over 45% in size
Shiga inhibitor: Shiga toxin inhibition | Vero cells, Shiga toxin protein synthesis inhibition reporter | inhibition, % at 38.7 µM | 290,000 tested, 9.2% active; in the data active = inhibition mostly above about 28%, no sharp cut-off; inactive = mostly below about 43%
A number is an active result; i = inactive; ? = inconclusive; nt = no result given; + = active, no number; [ ] = another dose, or the depositor's remark. Most compounds without a hit are left out; they make up all but 13% or so of the library.

SMILES	HCV inh	Lassa entry inh	Cycloheximide cs	MARV entry inh	FMDV inh	Shiga inhibitor
Cc1ccc(C(=O)N/N=C\c2ccc(Br)o2)o1	i	i	i	?	nt	i
CN1CCN(C(=O)c2ccccc2NC(=O)C(C)(C)C)CC1	i	i	i	i	i	i
O=C(Nc1nc2c(F)cc(F)cc2s1)C1CC(=O)N(Cc2ccco2)C1 (centres undefined)	i	nt	24	nt	i	i
CC(=O)N1[C@H](C)C=C[C@]1(Cc1ccccc1)C(=O)NCCN1CCOCC1	i	nt	nt	nt	i	nt
O=C1c2ccccc2C(=O)N1/N=C/c1ccc(O)c(O)c1O	i	i	24	i	i	55
CCN(/N=C/c1ccc(Cl)cc1)c1cc(=O)n(C)c(=O)[nH]1	i	i	34.1	i	i	+
Cc1ccccc1C(=O)Nc1cccc(C(=O)N/N=C/c2ccccn2)c1	i	i	11.6	i	i	i
Nc1ncc(C(=O)O)c(-c2ccccc2)n1	i	?	nt	i	i	nt
Cc1ccc(COc2ccc3c(c2)OCO3)cc1	i	?	31	i	i	97
O=C(O)c1ccc(N/N=C/C=C/c2ccccc2[N+](=O)[O-])cc1	i	?	45	i	i	52
Cc1cccc(N(Cc2ccc(Cl)cc2)S(C)(=O)=O)c1	i	i	i	?	i	i
COc1ccc(/C=C/C(=O)c2sc(-c3ccc(Cl)cc3)nc2C)cc1	nt	nt	i	i	nt	i
CC(O)(COc1ccccc1)c1ccc2c(c1)CN(Cc1ccc3nsnc3c1)CCO2 (centres undefined)	nt	nt	nt	nt	i	nt
O=C(C#Cc1ccccc1)Nc1ccccc1F	?	nt	34.0	nt	i	i
O=C(NCC(c1ccco1)N1CCN(c2ccccc2F)CC1)C(=O)NC1CCCC1 (centres undefined)	?	i	nt	i	i	nt
CCCCCOC(=O)c1ccc(OC(=O)c2cncc(Br)c2)cc1	i	i	20.7	i	nt	i
CCOC(=O)N1CCN(C(=O)c2cc3c(s2)-c2ccccc2OC3)CC1	i	nt	i	nt	i	i
O=C(NCc1ccco1)C(c1ccccc1)N(C(=O)Cc1cccs1)c1cccnc1 (centres undefined)	i	i	i	i	i	i
O=[N+]([O-])c1c(NCCCO)cc(N2CCCCCC2)c2nonc12	i	i	i	?	i	i
Cc1ccc(NCc2nnc(SCC(=O)Nc3ccccc3)n2CC2CCCO2)c(C)c1 (centres undefined)	i	i	33	i	i	i
Fc1ccccc1CSc1nc2ncc(Br)cc2[nH]1	i	?	22	i	i	i
CC(Oc1ccc(Cl)cc1Cl)C(=O)NN=C1CCN(C)CC1 (centres undefined)	i	i	i	i	i	i
CCc1ccc(S(=O)(=O)Nc2cc3c(cc2C)n(C)c(=O)c(=O)n3C)cc1	nt	i	nt	nt	i	nt
CCOc1ccc(/C=C2\SC(=S)N(CCCC(=O)NCCCN3CCOCC3)C2=O)cc1	i	?	i	?	11.2µM	i
CCOC(=O)c1sc(=NC(=O)c2ccc(F)cc2)n(C)c1C	i	nt	29	nt	i	77
SMILES	HCV inh	Lassa entry inh	Cycloheximide cs	MARV entry inh	FMDV inh	Shiga inhibitor
Cc1cc(C(=O)CN2C(=O)CN(C)C2=O)c(C)n1-c1cccc(S(=O)(=O)N2CCOCC2)c1	?	nt	i	nt	i	i
C=CCOc1cccc(/C=C/c2nc3ccccc3c(=O)[nH]2)c1	i	nt	41.0	nt	i	71.0
Cc1ccc(-c2noc(-c3c(C)noc3C)n2)cc1	i	nt	i	nt	i	i
COc1ccc(-c2nc3cnc(N(C)C)nc3n(C3CC3)c2=O)cc1	nt	nt	nt	nt	i	nt
CCOc1ccc(CNc2nc3ccccc3n2C)cc1	i	nt	39	nt	i	nt
CN(C(=O)c1cccc(NC(=O)Cc2ccc(NC(=O)C3CCCN(C(=O)c4ccccc4)C3)cc2)c1)C1CCCCC1 (centres undefined)	i[8.37 µM]	nt	nt	nt	?	nt
COC(=O)C1C(=O)/C(=C/N(C)C)C(=O)CC1(C)C (centres undefined)	i	i	i	i	i	i
Cn1c(=O)c2[nH]c(CCCCCCCc3nc4ccccc4[nH]3)nc2n(C)c1=O	8.9µM	i	nt	?	16µM	nt
Cc1ccc(C(=O)N/N=C(/CC(=O)c2cccs2)C(F)(F)F)cc1	i	?	23	?	i	i
CS(=O)(=O)c1ccc(C2=C(CNC(=O)c3cccs3)[C@H]3CC[C@@H](C2)N3CCOc2ccccc2)cc1	nt	nt	nt	nt	i	nt
O/N=C1/CCCCC1c1ccccn1 (centres undefined)	i	i	i	?	i	i
CCOc1ccc(NCc2cccn2-c2nnc(N3CCC(C(=O)NCCc4ccc(OC)c(OC)c4)CC3)s2)cc1	nt	nt	nt	?	22µM	nt
COc1cccc(C(=O)Nc2ccc3[nH]ncc3c2)c1	i	?	24	?	i	i
CCN(CC)CCn1nc2c3c(cccc3c1=O)-c1ccccc1-2	10µM	nt	i	nt	?	i
O=C1c2ccccc2NC(c2cnc3ccccc3n2)N1O (centres undefined)	i	?	49.4	?	i	71.4
Cc1cc(C)c2nc(SCC#N)cc(C)c2c1	?	i	i	i	nt	i
COc1ccc(Cl)cc1-n1c(C)cc(C=O)c1C	i	?	i	i	i	i
COc1ccc(OCC(=O)N/N=C/c2ccc(N(C)C)cc2)cc1	i	?	25.8	?	i	i
O=C(NN=Cc1ccc(N(CCCl)CCCl)cc1)c1cc(=O)[nH]c(=O)[nH]1	i	?	nt	?	i	nt
Cc1cccc(N2CCN(C(=O)COc3ccc4ccc(=O)oc4c3)CC2)c1C	11µM	nt	i	nt	?	i
CCOC(=O)c1c(NC(NC(=O)CF)C(Cl)(Cl)Cl)sc2c1CCCC2 (centres undefined)	?	?	i	?	i	i
O=C(Cc1ccccc1)N/N=C/C=C/c1ccccc1[N+](=O)[O-]	i	i	16	i	i	i
CCNC(=O)NC(=O)CSc1ccc2ccccc2c1	i	?	i	?	i	i
Cc1nc2ccc(NC(=O)CCS(=O)(=O)c3ccccc3)cc2s1	i	i	47.0	?	i	94.3
COc1ccc(NC(=O)c2ccc(COc3ccc(C)cc3)o2)cc1	?	nt	34.3	nt	i	73.3
SMILES	HCV inh	Lassa entry inh	Cycloheximide cs	MARV entry inh	FMDV inh	Shiga inhibitor
S=C(Nc1ccc(Nc2ccccc2)cc1)Nc1ccccn1	10µM	?	37	?	i	100
CCOC(=O)c1ccccc1Nc1cn(C(C)=O)c2ccccc12	i	?	i	i	i	i
Cc1ccc(O)c(NC(=S)NC(=O)CC(C)C)c1	i	?	59	i	i	61
COc1ccc(NC(=O)NN2CCN(C)CC2)cc1OC	i	nt	26.7	nt	i	20.8
CN(CCOc1ccc(Cl)cc1)c1ccc(S(=O)(=O)N2CCCCC2)cn1	14µM	?	i	?	i	i
O=C(CCN1C(=O)S/C(=C\c2ccccc2)C1=O)N1CCOCC1	i	i	nt	i	i	nt
COCCNC(=S)N1CCCN(c2nc3cc(C)ccc3cc2C#N)CC1	i	nt	i	nt	i	i
Cn1nc(C(F)(F)F)c(C#N)c1N1CCN(c2ccccn2)CC1	i	i	i	i	?	i
O=C(Cc1ccsc1)NCC(=O)Nc1ccc(F)c(F)c1	i	i	i	i	i	i
CCS(=O)(=O)N1Cc2ccccc2CC1C(=O)Nc1ccc(F)c(F)c1F (centres undefined)	i	nt	24.5	nt	i	i

Bioassay records (PubChem)
